# A selection: hits, their analogues and other compounds. The true share with any hit is near 2.4%.
# D2 ag-1 – human D2 receptor agonism in beta-arrestin assay; DiscoveRx PathHunter D2 beta-arrestin, luminescence, 90 min; 100% = 57 uM dopamine signal; hit rate 0.084% among 360,000; AID 624465; activation, % (concentration not given with the values); P14416; in the data active = activation above about 40%; inconclusive = between about 15% and that limit
# Target sequence (P14416 whole entry, looked up): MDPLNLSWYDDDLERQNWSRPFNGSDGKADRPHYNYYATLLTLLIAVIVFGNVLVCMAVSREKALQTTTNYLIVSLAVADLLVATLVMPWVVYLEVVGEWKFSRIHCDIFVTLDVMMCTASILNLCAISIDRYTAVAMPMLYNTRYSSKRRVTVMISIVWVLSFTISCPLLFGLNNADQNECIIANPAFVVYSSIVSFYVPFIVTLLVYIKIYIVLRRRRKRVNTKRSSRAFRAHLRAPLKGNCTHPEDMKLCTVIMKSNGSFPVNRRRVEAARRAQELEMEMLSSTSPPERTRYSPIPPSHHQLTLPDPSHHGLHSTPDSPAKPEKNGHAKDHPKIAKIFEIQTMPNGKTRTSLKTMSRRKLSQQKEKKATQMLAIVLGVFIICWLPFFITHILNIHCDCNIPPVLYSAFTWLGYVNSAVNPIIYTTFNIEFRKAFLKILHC
#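 DiscoveRx PathHunter D2 beta-arrestin cells (2,100/well) attached overnight, then compound-stimulated 90 min at 37 C in HBSS/10 mM HEPES/0.1% Tween-20 buffer; beta-galactosidase complementation read by luminescence after 1 h at ambient temperature. Dopamine 57 uM final (EC100) as control.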
# D2 PAM-1 – positive allosteric modulators of human D2 dopamine receptor. P14416. HEK293 T-REx D2, calcium flux, EC20 dopamine potentiation. potentiation, % at 10 µM. hit rate 0.34% among 340,000. AID 485347;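 active = potentiation over 3 SD above the plate norm, cut at about 30% in these data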; note: 0% is about no effect
#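 Tetracycline-induced HEK293 T-REx cells force-coupled to calcium signalling expressed D2; compounds were pin-added after a 10 s baseline, read kinetically 180 s, then an EC20 dopamine challenge followed with a further 180 s calcium read.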
# D2 antagonist – D2 dopamine receptor (human) antagonism; P14416; HEK293 TREx D2 cells, calcium flux, dopamine EC80; inhibition, % at 10 µM; hit rate 2% among 340,000; in the data active = inhibition above about 30%; inactive = below that, where a call was filed; note: 0% is about no effect
#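 Tetracycline-induced HEK293 TREx cells expressing D2 receptor forced-coupled to calcium signalling, loaded with no-wash calcium dye. Compounds added and calcium flux read 180 s, then dopamine added at EC80 and read a further 180 s.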
# D2 ag-2 – D2 dopamine receptor (human) agonism | hit rate 0.53% among 340,000 | AID 485358 | P14416 | HEK293 T-REx D2 cells, calcium flux agonist mode | activation, % at 2 µM;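 active = activation over 3 SD above normal in the single-dose calcium agonist read, cut at about 30% in these data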; note: 0% is about no effect
#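 Calcium-flux readout, 1 cycle/sec over 180 s following compound pin transfer, in inducible HEK293 Trex D2 cells (force-coupled); dopamine controls included. Positive calcium responses during this window marked compounds as potential agonists.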
# D2 PAM-2 – positive allosteric modulators of human D2 dopamine receptor; potentiation, % (no concentration beside the values); hit rate 0.23% among 360,000; DiscoveRx D2 beta-arrestin cells, luminescence, 90 min; 100% = 57 uM dopamine signal; P14416; in the data active = potentiation above about 50%; inconclusive = mostly about 30% to 49%
#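 D2 cells co-treated with compound plus 50 nM dopamine (EC20) for 90 min at 37 deg C to detect potentiation. Beta-arrestin recruitment was read as enzyme-fragment luminescence after 1 h at ambient temperature. Full response was set by 57 uM dopamine.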
# * marks the source's active call; other numbers are inactive results; ? = inconclusive; · = not tested or not shown; ! = a repeat was not active.
SMILES,D2 ag-1,D2 PAM-1,D2 antagonist,D2 ag-2,D2 PAM-2
CN1CCN(c2ccc(Cl)cc2NC(=O)CC2OC(=O)c3ccccc32)CC1 (configuration not stated),-7.2,-13.7,38.5*,0.7,-28.2
COc1ccc(/C=C(\C#N)c2nc(-c3cc4ccccc4oc3=O)cs2)cc1OC,·,-0.2,·,·,·
Cc1ccc(CSc2nnc3[nH]c(=O)cc(-c4ccccc4)n23)cc1,·,-10.7,·,-0.3,·
COc1ccccc1NC(=O)N1CCCC1,0.3,2.1,33.1*,-0.5,-5.0
O=C(NCC(=O)N1CCN(C(=O)c2ccccc2)CC1)c1ccccc1,-2.7,10.9,-7.8,-1.1,-12.8
CCCCn1c2ccc(F)cc2c2nnc(SCCN3CCOCC3)nc21,4.6,-4.2,8.0,-0.5,-11.7
CC1(C(=O)Nc2cccc3cccnc23)CCN1C(=O)Cc1ccc(Cl)cc1Cl (configuration not stated),-2.3,·,·,·,-3.1
COc1cc(/C=C2\SC(=O)N(Cc3ccc(F)cc3)C2=O)cc([N+](=O)[O-])c1O,-2.5,3.2,31.5*,-1.8,-0.9
Cc1ccc(NC2=C(Cl)C(=O)OC2NC(=O)c2ccccc2)cc1 (configuration not stated),-0.6,-3.9,54.9*,1.3,-6.2
CCCOC(=O)Nc1ccc(C(N)=O)cc1,-0.6,-4.7,-5.7,0.4,-5.0
O=C(CSC1=NCCN1)Nc1cccc([N+](=O)[O-])c1,-3.9,-21.5,49.1*,-0.4,-22.1
Cc1ccc(N2CC(C(=O)OCC(=O)c3ccc([N+](=O)[O-])cc3)CC2=O)cc1 (configuration not stated),0.7,·,·,·,9.3
CCOC(=O)c1cc(-c2ccc(C)cc2)n(CC(=O)Nc2ccc(OC)cc2OC)c1C,·,7.2,·,·,·
N/C(=N\OC(=O)c1ccc(Cl)c([N+](=O)[O-])c1)c1ccccn1,9.8,36.5*,6.3,4.9,?
Cc1nc2c(-c3ccccc3)c(C)nn2c(C)c1CCC(=O)N1CCOCC1,-0.4,31.8*,-0.5,0.5,-4.4
CC(C)C(=O)Nc1ccc(N2CCCC2)c(Cl)c1,-1.3,-4.8,13.7,1.0,-12.1
Cc1ccccc1NC(=O)c1c(C)oc2ccc(O)c(CN3CCCC3)c12,·,-2.5,·,-0.8,·
CS(=O)(=O)N1CCN(c2ccc(NC(=S)NC(=O)c3ccccc3[N+](=O)[O-])cc2)CC1,3.0,-14.4,32.9*,-0.3,-13.2
N/C(=N\OC(=O)c1ccc(Cl)cc1Cl)c1ccc(Cl)cc1,?,10.5,12.2,0.1,114.3*
Cc1ccc(C(=O)COC(=O)C2CC(=O)N(c3nc(-c4ccccc4)cs3)C2)cc1 (configuration not stated),-2.6,10.0,34.1*,0.9,-4.4
CC1CCN(S(=O)(=O)c2ccc(S(=O)(=O)NCc3ccccc3)cc2)CC1,3.7,-5.3,31.0*,0.9,13.7
COc1ccc(Cl)cc1NC(=O)c1ccccc1C,-3.3,-0.3,32.4*,-1.3,-25.9
CCOC(=O)C1CCCN(C(=O)c2cccc(Cl)c2)CC1 (configuration not stated),-5.8,·,·,·,-3.3
COc1ccc(F)cc1-c1cc(C(=O)Nc2ccc(NC(C)=O)cc2)[nH]n1,1.0,·,·,·,-2.3
[N-]=C=C1C(=O)NC(=O)C([n+]2ccc(-c3ccncc3)cc2)C1c1ccccc1C(F)(F)F (configuration not stated),7.0,3.2,35.5*,-1.1,5.1
SMILES,D2 ag-1,D2 PAM-1,D2 antagonist,D2 ag-2,D2 PAM-2
Cc1ccc(Cl)c(OCCN2CCCC(C)C2)c1 (configuration not stated),-1.5,-19.2,53.1*,2.6,-26.6
Cc1cc2ccccc2n1CCNC(=O)c1ccc(Br)o1,5.3,9.5,-4.0,-0.7,-6.2
CCCCN1C(=O)C2C(C(=O)Nc3cccc(OC)c3)C3C=CC2(O3)C1C(=O)NC1CCCCC1C (configuration not stated),-0.5,3.0,35.8*,0.1,-13.9
CC(C)(C)n1nnnc1CN1CCN2CCCC2C1 (configuration not stated),1.0,14.4,36.8*,0.9,-0.2
CCN1CCC(N(Cc2ccc(F)cc2)C(=O)Nc2cc(Cl)ccc2C(=O)OC)CC1,·,2.3,·,-0.6,·
CC12CN3CC(C)(CN(C1)C3c1ccc([N+](=O)[O-])o1)C2 (configuration not stated),3.2,-8.2,32.1*,-0.4,1.0
Cc1[nH]c2c(C)cccc2c1CN1CCC(CO)(Cc2ccccc2)CC1,-5.1,-21.8,25.7,-3.2,-31.1
COc1ccc(Cc2nnc(Nc3ccc(Cl)cc3)[nH]c2=O)cc1,4.0,-0.6,-3.6,-0.8,-0.1
COc1ccc(NC(=O)C(C)n2nc(C)c3c(C)n(-c4ccccc4)nc3c2=O)cc1Cl (configuration not stated),·,-3.7,·,0.0,·
CCOC(=O)c1ccc2c(c1)N(Cc1ccc(F)cc1Cl)C(=O)c1ccccc1S2(=O)=O,·,12.2,·,·,·
CC1CCN(C(=O)COC(=O)C23CC4CC(CC(O)(C4)C2)C3)CC1,3.4,-2.1,1.7,-0.1,-2.2
CN(C)S(=O)(=O)c1cccc(NC(=O)CNCC2CCCCC2)c1,4.0,-24.1,55.4*,0.1,-21.0
CC(=O)c1cccc(NC(=O)CSc2nnc3ccc(-c4ccc(Cl)cc4)nn23)c1,·,-6.5,·,·,·
O=C(CCn1nc(-c2ccc(Cl)cc2)c2ccccc2c1=O)Nc1ccc(OC(F)(F)F)cc1,·,-3.3,·,0.2,·
NC(=O)CC(NC(=O)c1cccc(Br)c1)c1ccc(NCC2CC2)c([N+](=O)[O-])c1 (configuration not stated),-3.1,-8.9,37.7*,0.2,-10.8
CCc1ccc(NC(=O)N(Cc2cccnc2)Cc2ccco2)cc1,-2.0,32.4*,-5.6,-0.5,-14.4
CC(=O)Nc1ccc(S(=O)(=O)N2CCN(Cc3ccccn3)CC2)cc1,-1.4,1.5,23.3,4.3,-10.5
CCOc1cccc(/C(O)=C2/C(=O)C(=O)N(CCOC)C2c2ccco2)c1 (configuration not stated),-0.3,34.3*,14.2,0.2,-25.5
COc1ccc(NS(=O)(=O)c2cc3c(cc2C)NC(=O)CO3)c(OC)c1,2.6,-8.1,-11.0,38.0*!,12.6
Cc1cc(C)cc(NC(=O)C2CC3CCC2C3)c1 (configuration not stated),-2.2,-16.5,55.7*,-1.7,-2.3
COc1cc2cnc(-c3ccccc3)c(-c3cccc(C(F)(F)F)c3)c2cc1OC,?,1.3,-2.0,-0.6,161.6*
CCOc1cc2[nH]c(=S)n(Cc3ccc(C(=O)NCCN(CC)CC)cc3)c(=O)c2cc1OCC,-0.9,-22.2,49.7*,-0.2,-24.2
CCOc1ccccc1CNC(=O)Cn1nc(N2CCN(c3ccccc3)CC2)ccc1=O,·,11.8,·,-0.4,·
O=C(Cn1nc(CNc2ccc(Cl)cc2)[n+]2c1CCCCC2)c1ccccc1,-3.3,-14.1,6.8,-0.8,-10.9
COc1cc(/C=N/NC(=O)c2ccc(N(C)S(=O)(=O)c3ccccc3)cc2)cc(OC)c1OC,2.1,-3.3,-2.6,0.2,-3.8
CCC1=C(OC(=O)N(CC)CC)N2C(=O)OC(=NCC(=O)OC)[C@]2(Cc2ccccc2)[C@H]2C1=CC[C@H]1C(=O)NC(=O)[C@H]12,-4.1,-0.5,53.2*,0.5,-6.4
Cc1ccc(S(=O)(=O)N(C(=O)c2ccncc2)c2ccc(OC(=O)c3ccncc3)c3ccccc23)c(C)c1,?,·,·,·,89.9*
Cc1cc(=O)oc2cc(OCC(O)CN3CCN(c4ccc(F)cc4)CC3)ccc12 (configuration not stated),?,-19.3,75.9*,73.1*,-7.1
